Structures can show the parent of a compound that is named as a salt. ± gives the standard deviation of the averaged measurements.

The subject of one assay is E18 rat cortical neuron-glia co-culture. The assay can be described thus: fiber score / MBP score (myelination specific beyond OL differentiation) (ratio); higher = more myelination-specific MBP alignment. The settings on record: 1 µM; treatment time: 8 days (DIV5-DIV13). A digest of the protocol: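 Papain-dissociated primary E18 rat cortical co-cultures, plated at 20,000 cells/well on poly-d-lysine/laminin 96-well plates, were exposed to library compounds at 1 or 5 µM in myelination medium between DIV5 and DIV13. Following fixation in 4 % paraformaldehyde, cultures were stained for MBP, Olig2 and DAPI, and four 10X fields per well were analysed in duplicate wells. Values are the ratio of fiber score (continuous MBP fiber length per Olig2+ nucleus) to MBP score (thresholded MBP area × intensity per Olig2+ nucleus).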
Consider `Cc1[nH]c(=O)c(C#N)cc1-c1ccncc1` [Milrinone], for which the “fiber score / MBP score” value was 0.762.

In the case of `Nc1ncn([C@@H]2O[C@H](CO)[C@@H](O)[C@H]2O)c(=O)n1` [Azacitidine], the “fiber score / MBP score” value amounted to 0.686.

Regarding `CC(=O)[C@H]1CC[C@H]2[C@@H]3CCC4=CC(=O)CC[C@]4(C)[C@H]3CC[C@]12C` [Progesterone], the “fiber score / MBP score” value was found to be 0.688. As for `c1ccc2c(c1)CCCC2C1=NCCN1` (centres undefined) [Tyzine], the “fiber score / MBP score” value is 0.783. For the molecule `COc1ccc(CCN(C)CCCC(C#N)(c2ccc(OC)c(OC)c2)C(C)C)cc1OC` (centres undefined) [Verapamil], the “fiber score / MBP score” value stood at 0.856.

Still in this assay, the particulars now being: 5 µM; treatment time: 8 days (DIV5-DIV13).
Regarding `CCOC(=O)[C@H](CCc1ccccc1)N[C@H]1CCc2ccccc2N(CC(=O)O)C1=O` [Benazepril], the “fiber score / MBP score” value turned out to be 0.971. Consider `Cc1cc2c(s1)Nc1ccccc1N=C2N1CCN(C)CC1` [Olanzapine], for which the “fiber score / MBP score” value turned out to be 0.751.

Take `CC1=C(C/C=C(\C)CCC[C@H](C)CCC[C@H](C)CCCC(C)C)C(=O)c2ccccc2C1=O` [Phylloquinone]: the “fiber score / MBP score” value came out at 0.723. Turning to `CN(CCO)CC(O)Cn1cnc2c1c(=O)n(C)c(=O)n2C` (centres undefined) [Jupal], the “fiber score / MBP score” value was 0.635.

As to `C[C@H]1C[C@@H]2[C@H]([C@@H](O)C[C@@]3(C)[C@H]2CC[C@]3(O)C(=O)CO)[C@@]2(C)C=CC(=O)C=C12` [Methylprednisolone], the “fiber score / MBP score” value was determined as 1.01. Take `CC(=O)OCC(=O)[C@@]1(O)CC[C@H]2[C@@H]3CCC4=CC(=O)C=C[C@]4(C)[C@H]3[C@@H](O)C[C@@]21C` [Prednisolone acetate]: the “fiber score / MBP score” value was found to be 0.704. Regarding `Clc1cccc(Cl)c1NC1=NCCN1` [Clonidine hydrochloride], the “fiber score / MBP score” value was 0.879. `Cn1ccnc1S` [Methimazole]: the “fiber score / MBP score” value worked out at 0.312.

Regarding `C[C@@H]1C[C@H]2[C@@H]3C[C@H](F)C4=CC(=O)C(Cl)=C[C@]4(C)[C@@]3(F)[C@@H](O)C[C@]2(C)[C@@]1(O)C(=O)CO` [Halometasone hydrate], the “fiber score / MBP score” value amounted to 0.394.

Take `COc1c(N2C[C@@H]3CCCN[C@@H]3C2)c(F)cc2c(=O)c(C(=O)O)cn(C3CC3)c12` [Moxifloxacin]: the “fiber score / MBP score” value was 0.689.

In the case of `CC(C)NCC(O)c1ccc(O)c(O)c1` (centres undefined) [Isoproterenol], the “fiber score / MBP score” value turned out to be 0.931.

Take `CC(C)(C#N)c1cc(Cn2cncn2)cc(C(C)(C)C#N)c1` [Anastrozole]: the “fiber score / MBP score” value was 0.734.

As to `CO[C@@]1(NC(=O)Cc2cccs2)C(=O)N2C(C(=O)O)=C(COC(N)=O)CS[C@@H]21` [Cefoxitin], the “fiber score / MBP score” value was 0.686. On to `Cc1cnc(C(=O)NCCc2ccc(S(=O)(=O)NC(=O)NC3CCCCC3)cc2)cn1` [Glipizide], for which the “fiber score / MBP score” value is 0.658. Consider `COc1ccc(CN2CCN(C(c3ccc(F)cc3)c3ccc(F)cc3)CC2)c(OC)c1OC` [Lomerizine], for which the “fiber score / MBP score” value is 0.643. Take `CC1COc2c(N3CCN(C)CC3)c(F)cc3c(=O)c(C(=O)O)cn1c23` (centres undefined) [Ofloxacin]: the “fiber score / MBP score” value came to 0.784 ± 0.19.

On to `CN(C)CCOC(c1ccccc1)c1ccccc1` [Diphenhydramine], for which the “fiber score / MBP score” value is 0.525. `C/C(=C\C(=O)OCCCCCCCCC(=O)O)C[C@@H]1OC[C@H](C[C@@H]2O[C@H]2[C@@H](C)[C@H](C)O)[C@@H](O)[C@H]1O` [Mupirocin]: the “fiber score / MBP score” value came to 0.41.

For `CC[C@@H]1C(=O)OC[C@@H]1Cc1cncn1C` [Pilocarpine], the “fiber score / MBP score” value came to 0.782. Turning to `CNCCC=C1c2ccccc2CCc2ccccc21` [Nortriptyline], the “fiber score / MBP score” value turned out to be 1.93.

As to `CC1(C)S[C@@H]2[C@H](NC(=O)[C@H](N)c3ccc(O)cc3)C(=O)N2[C@H]1C(=O)O` [Amoxicillin], the “fiber score / MBP score” value was determined as 0.761. On to `C=C[C@H]1CN2CC[C@H]1C[C@H]2[C@H](O)c1ccnc2ccc(OC)cc12` [Quinine], for which the “fiber score / MBP score” value was determined as 0.644. `C#C[C@]1(O)CC[C@H]2[C@@H]3[C@H](C)CC4=C(CCC(=O)C4)[C@H]3CC[C@@]21C` [Tibolone]: the “fiber score / MBP score” value is 0.773. As to `C[C@@H]1C[C@H]2[C@@H]3CCC4=CC(=O)C=C[C@]4(C)[C@@]3(F)[C@@H](O)C[C@]2(C)[C@H]1C(=O)CO` [Desoximetasone], the “fiber score / MBP score” value amounted to 0.758.

For the molecule `COc1ccc2c3c1O[C@H]1C[C@@H](O)C=C[C@@]31CCN(C)C2` [Galantamine], the “fiber score / MBP score” value came to 0.673. In the case of `N[C@@H](C(=O)N[C@@H]1C(=O)N2C(C(=O)O)=C(Cl)CS[C@H]12)c1ccccc1` [Cefaclor], the “fiber score / MBP score” value was found to be 0.875. In the case of `CC1(C)S[C@@H]2[C@H](NC(=O)COc3ccccc3)C(=O)N2[C@H]1C(=O)O` [Penicillin V], the “fiber score / MBP score” value was determined as 0.734. Regarding `CN1CCN(C2=Nc3cc(F)ccc3Cc3ccccc32)CC1` [Fluperlapine], the “fiber score / MBP score” value came out at 0.587. Still for that read-out and setting: with `CNC(=C[N+](=O)[O-])NCCSCc1ccc(CN(C)C)o1` [Ranitidine] the figure was 1.03. `C[C@H]1C[C@H]2[C@@H]3CCC4=CC(=O)C=C[C@]4(C)[C@@]3(F)[C@@H](O)C[C@]2(C)[C@@]1(O)C(=O)CCl` [Clobetasol]: the “fiber score / MBP score” value worked out at 0.686. Turning to `CC(COc1ccccc1)N(CCCl)Cc1ccccc1` (centres undefined) [Phenoxybenzamine], the “fiber score / MBP score” value was determined as 0.918. For `Nc1ccc(O)c(C(=O)O)c1` [Mesalamine], the “fiber score / MBP score” value came out at 0.63. Same read-out and setting: next, `CC12CC3CC(C)(C1)CC(N)(C3)C2` [Memantine]: 0.838 ± 0.13; `C[C@H]1O[C@H](O[C@H]2[C@H](O)[C@@H](O)[C@@H](O[C@H]3[C@H](O)[C@@H](O)C(O)O[C@@H]3CO)O[C@@H]2CO)[C@H](O)[C@@H](O)[C@@H]1N[C@H]1C=C(CO)[C@@H](O)[C@H](O)[C@H]1O` (some centres undefined) [Acarbose]: 0.99; `Cc1[nH]c(=O)c(C#N)cc1-c1ccncc1` [Milrinone]: 0.504. With `Nc1ncn([C@@H]2O[C@H](CO)[C@@H](O)[C@H]2O)c(=O)n1` [Azacitidine], the “fiber score / MBP score” value turned out to be 0.777.

For `CC(=O)[C@H]1CC[C@H]2[C@@H]3CCC4=CC(=O)CC[C@]4(C)[C@H]3CC[C@]12C` [Progesterone], the “fiber score / MBP score” value was 0.552. As for `c1ccc2c(c1)CCCC2C1=NCCN1` (centres undefined) [Tyzine], the “fiber score / MBP score” value turned out to be 0.873. Still for that read-out and setting: next, `COc1ccc(CCN(C)CCCC(C#N)(c2ccc(OC)c(OC)c2)C(C)C)cc1OC` (centres undefined) [Verapamil]: 0.533.

Source of the values: the supplement of paper PMC4840960.
